FUS yeast rescue: qHTS for Suppressors of FUS Proteinopathy: Primary screen using FUS-linked yeast assay; S. cerevisiae FUS-expressing, growth rescue, OD600, 24 h; Potency, µM (top dose mostly 76.6 µM), usual class: activators; 390,000 tested, 0.24% active; AID 1347120, 2019; further: nearly all actives have a fitted effect of over 55% in size
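Yeast FUS proteinopathy model; galactose-induced FUS (2%), starting OD 0.005. Cpds in dilution series, 24hr, 30C, 99% humidity. Abs 600 nm growth. Pos ctrl CP55940 (top 92uM final); neg ctrl DMSO.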
TRPV1 PAM: HTS Assay for Compounds that Act as Potentiators of the Vanilloid Receptor 1 | Transient receptor potential cation channel subfamily V member 1 (Homo sapiens), Q8NER1 | TRPV1-expressing cells, Fluo-8 calcium influx, capsaicin EC20 potentiation | potentiation, % at 8.33 µM | 320,000 tested, 0.02% active; in the data active means potentiation above about 80%; inconclusive means between about 30% and that limit
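TRPV1-expressing cells were cultured overnight at 35.5C and loaded with Fluo-8 calcium dye for 40 to 90 min at room temperature. After a 10 s baseline, compound was added and calcium influx was read kinetically for 3 min (ex 480/em 520 nm).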
TRPV1 ag: HTS Assay for Compounds that Act as Agonists of the Vanilloid Receptor 1 | activation, % at 8.33 µM | TRPV1-expressing cells, Fluo-8 calcium influx, agonist mode | Transient receptor potential cation channel subfamily V member 1 (Homo sapiens), Q8NER1 | 320,000 tested, 0.19% active; in the data active means activation above about 80%; inconclusive means between about 30% and that limit
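TRPV1-expressing cells were cultured overnight at 35.5C and loaded with Fluo-8 calcium dye for 40 to 90 min at room temperature. After a 10 s baseline, compound was added and calcium influx was read kinetically for 3 min (ex 480/em 520 nm).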
ELG1 repair inh: qHTS screen for small molecules that inhibit ELG1-dependent DNA repair in human embryonic kidney (HEK293T) cells expressing luciferase-tagged ELG1; Potency, µM (highest dose often 46.1 µM), actives largely listed as inhibitors; HEK293T ELG1-luciferase reporter, luminescence, 16 h; DNA damage induced by 5-fluorouridine; 330,000 tested, 2.3% active; AID 504467, 2011; further: nearly all actives have a fitted effect of over 55% in size
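Step one: seed 2,000 cells per well. Step two: pin-transfer compound or DMSO alongside 5-fluorouridine. Step three: incubate 16 hr, 37 °C, 5% CO2. Step four: add ONE-Glo, wait 30 min, read luminescence.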
Giardia kill: Small Molecules that selectively kill Giardia lamblia: qHTS. activity change, % at 7.66 µM, hits read low. 340,000 tested, 0.15% active. Giardia lamblia trophozoite viability; in the data active means activity change below about -80%; inconclusive means between about -30% and that limit;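 further: parasites exposed to compound for two days anaerobically before the ATP read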
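Giardia trophozoites, 100 cells per well, were exposed to compounds for 48 hrs at 37 deg C under anaerobic conditions; viability was then read as ATP content by bioluminescence after 15-30 min at room temperature.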
ELG1 FLuc counter: qHTS screen for small molecules that inhibit ELG1-dependent DNA repair: Hit Confirmation in Cell-Based Luciferin Assay. Potency, µM (doses to about 46.1 µM), usual class: inhibitors. cell-free firefly luciferase luminescence counter-screen, ViewLux. 350 tested, 3% active. shares compounds with ELG1 repair inh. AID 624247, 2012
ELG1 Luc conf: HTS assay for small molecules that inhibit ELG1-dependent DNA repair in human embryonic kidney (HEK293T) cells expressing luciferase-tagged ELG1: Hit Confirmation. shares compounds with ELG1 repair inh. HEK293T ELG1-luciferase levels, luminescence; cells co-treated with 5-fluorouridine. Potency, µM (doses to about 46.1 µM), most hits filed as inhibitors. 670 tested, 68% active. AID 624248, 2012; further: nearly all actives have a fitted effect of over 55% in size
ELG1 MMS Luc: confirmation of human ELG1 repair inhibitors, MMS stimulated. shares compounds with ELG1 repair inh. HEK293T luciferase-tagged ELG1 level, MMS stimulated. Potency, µM (top dose mostly 46.1 µM), hits mostly inhibitors. 670 tested, 53% active. AID 624249; further: nearly all actives have a fitted effect of over 60% in size
ELG1 5FU viab: qHTS screen for small molecules that inhibit ELG1-dependent DNA repair: Hit Confirmation with 5FU Viability | shares compounds with ELG1 repair inh | cell viability with 5-FU, ELG1-dependent repair | Potency, µM (titrated, usually from 46.1 µM), most hits filed as cytotoxic | 670 tested, under 10 active;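 further: ELG1-luc HEK293T cells cotreated with 5-fluorouridine at 10 µM final; viability measured 16 h after compound addition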
ELG1 MMS cell: qHTS screen for small molecules that inhibit ELG1-dependent DNA repair: Hit Confirmation with MMS Viability; Potency, µM (series often up to 46.1 µM), most hits filed as cytotoxic; 670 tested, 33% active; AID 624251, 2012; Cell viability with MMS, ELG1-dependent DNA repair; shares compounds with ELG1 repair inh;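 further: ELG1-luc HEK293T cells co-treated with 10 µM MMS; viability read 16 h after compound addition; nearly all actives have a fitted effect of over 60% in size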
ELG1 unstim viab: qHTS screen for small molecules that inhibit ELG1-dependent DNA repair: Hit Confirmation with Unstimulated Viability Assay | shares compounds with ELG1 repair inh | cell viability counter-screen, unstimulated, luminescence | Potency, µM (doses to about 45.9 µM), actives largely listed as cytotoxic | 900 tested, 8% active | AID 624252, 2012;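 further: compound exposure lasted 16 hours before reading; nearly all actives have a fitted effect of over 55% in size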
FLuc biochem: qHTS screen for small molecules that inhibit ELG1-dependent DNA repair: Hit Confirmation in Biochemical Luciferin Assay. Potency, µM (top dose mostly 57.5 µM), most hits filed as inhibitors. shares compounds with ELG1 repair inh. 350 tested, 10% active. purified firefly luciferase, luminescence counter-screen. AID 624253, 2012
Numbers stand for hits; 0 = inactive; ? = inconclusive; - = not tested or not shown. Shown are actives, neighbours in structure and some others; about 2.3% of the full set was active somewhere. Unless noted, the call rests on the fitted dose curve; in most records, active means well fitted curve in the direction sought with a large enough effect; inconclusive means small, poorly fitted or top-dose-only effect, or another doubt; inactive means no such curve, though single readings can be large; an effect the other way counts as inactive or inconclusive.

SMILES | FUS yeast rescue | TRPV1 PAM | TRPV1 ag | ELG1 repair inh | Giardia kill | ELG1 Luc conf | ELG1 MMS Luc | ELG1 5FU viab | ELG1 MMS cell | ELG1 unstim viab | others
C/C(Cl)=C\Cn1c(O)c(N=NC(N)=S)c2cc(Br)ccc21 | 0 | 0 | 0 | 0 | 0 | - | - | - | - | -
O=C(COc1ccc2ccc(=O)oc2c1)N1CCN(C(=O)C2COc3ccccc3O2)CC1 (stereo not drawn) | 0 | 0 | 0 | 1.46µM | 0 | 2.81µM | 0 | ? | 0 | 0
Cc1c(Cc2ccccc2)c(=O)oc2cc(OCC(=O)N3CCC(C(N)=O)CC3)ccc12 | 0 | 0 | 0 | 0.82µM | 0 | ? | 28.1µM | ? | 25µM | 0 | ELG1 FLuc counter=0;FLuc biochem=?
COc1cccc(CNC(=O)C2CCCN(c3nn4c(=O)cc(C)nc4s3)C2)c1 (stereo not drawn) | 0 | 0 | 0 | ? | 0 | - | - | - | - | 0 | ELG1 FLuc counter=0;FLuc biochem=0
Cc1cccc(-c2noc(CCC(=O)N3CCN(c4cc(C)ccc4C)CC3)n2)c1 | 0 | - | - | ? | 0 | - | - | - | - | 0
CCOc1ccc(/C=C/C(=O)Nc2ccc3nc(N(CC)CC)cc(C)c3c2)cc1OC | 0 | - | - | - | - | - | - | - | - | -
CCOc1ccccc1/C=C/c1onc(C)c1S(=O)(=O)N1CCC(C(=O)N2CCCCCC2)CC1 | ? | 0 | ? | 2.91µM | 0 | 3.97µM | ? | ? | 0 | 0
Cc1ccc(NC(=O)c2nc[nH]c2C(=O)NCCCCNC(=O)c2[nH]cnc2C(=O)Nc2ccc(C)cc2)cc1 | 0 | - | - | 0.731µM | 0 | 1.26µM | 1.77µM | 0 | ? | 0 | ELG1 FLuc counter=0;FLuc biochem=0
CCOC(=O)c1c(NC(=O)C[n+]2ccc(N(C)C)cc2)sc(C)c1C | 0 | 0 | 0 | 4.11µM | 0 | 0 | 0 | 0 | 0 | ?
CC(Sc1nc(N2CCOCC2)c2c(c1C#N)CC(C)(C)OC2)C(=O)Nc1ccccc1 (stereo not drawn) | 0 | 0 | ? | 2.91µM | 0 | 1.77µM | 0 | ? | ? | 0 | ELG1 FLuc counter=0;FLuc biochem=0
CCn1c(=O)n(CC)c2cc(S(=O)(=O)N3CCCCC3)c(C)cc21 | 0 | 0 | ? | ? | 0 | - | - | - | - | 0 | ELG1 FLuc counter=0;FLuc biochem=0
COc1ccc(CCNc2ncnc3c2nnn3C)cc1OC | 0 | - | - | - | - | - | - | - | - | -
CCOc1cc(/C=N/Nc2cc(C)nc(-n3nc(C)cc3C)n2)ccc1O | 0 | 0 | 0 | 2.59µM | 0 | 6.28µM | ? | ? | ? | ?
COCCCNC(=O)Cn1c(=O)n(-c2ccc(C)cc2)c(=O)c2c1c1cc(C)ccc1n2C | 0 | - | - | - | - | - | - | - | - | -
COc1ccc(C2=C(C)C(=NCc3ccc(OC(C)C)cc3)NS2(=O)=O)cc1 | 0 | - | - | - | - | - | - | - | - | -
CC(=O)Nc1cccc(-c2cnc(N)c(C(=O)c3cccnc3)n2)c1 | 0 | - | - | 0.461µM | 0 | 0.792µM | 2.81µM | 0 | ? | ? | ELG1 FLuc counter=?;FLuc biochem=0
CC(=O)Nc1ccc(S(=O)(=O)N2CCN(S(=O)(=O)c3ccccc3)CC2)cc1 | 0 | 0 | 0 | 0 | 0 | - | - | - | - | -
Cc1oc2ncnc(N3CCCCC3)c2c1C(=O)Nc1cccc(Cl)c1C | 0 | - | - | - | - | - | - | - | - | -
CC(C)C[C@H](NC(=O)c1[nH]cnc1C(=O)N[C@H](C)c1ccccc1)C(=O)OC(C)(C)C | 0 | 0 | 0 | 0 | 0 | - | - | - | - | -
Fc1ccc2cc(CCO[C@H]3CCCCO3)ncc2c1 | 0 | - | - | ? | 0 | - | - | - | - | ?
Cc1cccc(-n2ccnc2SCC(=O)Nc2nccs2)c1C | 0 | 0 | 0 | ? | 0 | - | - | - | - | -
CCOC(=O)CCSc1nc(N2CCOCC2)c2c(c1C#N)CC(C)(C)OC2 | 0 | 0 | ? | 1.03µM | 0 | 4.45µM | 0 | ? | 0 | 0 | ELG1 FLuc counter=0;FLuc biochem=0
